Coupling enz – coupling enzyme interference in Giardia aldolase counter-screen; coupling enzyme system counterscreen, AmpLite Red fluorescence; activity change, negative = inhibition, % at 58.2 µM, hits read low; hit rate 0.67% among 290,000; AID 2472; in the data active means activity change below about -30%
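Compounds tested against the coupling enzymes alone at 57.5 uM final; readout was AmpLite Red fluorescence (525/598 nm) after 20 min at RT.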
Eya2 inh – blocks the phosphatase activity of human Eya2; O00167; recombinant Eya2, OMFP fluorescence dephosphorylation (OMFP is methylfluorescein phosphate); Potency, µM (top dose mostly 76.9 µM), for the others: at the top dose activity, negative = inhibition, actives largely listed as inhibitors; hit rate 0.006% among 330,000; AID 488837; further: potency means the concentration at half of the fitted maximal effect
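Eya2 protein (added as 0.2 uM solution) was preincubated with compound for 10 min at ambient temperature in 50 mM HEPES pH 7.5, 50 mM NaCl, 5 uM MgCl2, 0.05% BSA, 1 mM DTT. OMFP (added at 50 uM) then reacted 10 min; fluorescence read at 485/525 nm.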
IDH1 R132H inh – inhibitors of human mutant IDH1 R132H; IDH1-R132H enzyme, NADPH consumption, diaphorase/resazurin fluorescence; hit rate 0.093% among 390,000; AID 602179; Potency, µM (top dose mostly 76.6 µM), without a hit: top-dose activity change, negative = inhibition, usual class: inhibitors; O75874; further: potency means the concentration at half of the fitted maximal effect; nearly all actives have a fitted effect of over 65% in size
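IDH1-R132H (0.5 ug/mL dispensed) in pH 7.5 Tris buffer was preincubated 30 min with compound, then given a substrate mix of 0.016 mM NADPH and 2 mM alpha-KG for 80 min at room temperature; remaining NADPH was read by diaphorase/resazurin fluorescence.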
TrxR1 substrate – substrates of rat thioredoxin reductase 1. O89049. purified TrxR1 substrate turnover, NADPH consumption readout. Potency, µM (highest dose often 114 µM), for inactives: at the highest dose activity change, negative = substrate turnover. hit rate 0.01% among 390,000. AID 588456; further: potency means the concentration at half of the fitted maximal effect; nearly all actives have a fitted effect of over 50% in size
Target sequence (O89049 whole entry, looked up): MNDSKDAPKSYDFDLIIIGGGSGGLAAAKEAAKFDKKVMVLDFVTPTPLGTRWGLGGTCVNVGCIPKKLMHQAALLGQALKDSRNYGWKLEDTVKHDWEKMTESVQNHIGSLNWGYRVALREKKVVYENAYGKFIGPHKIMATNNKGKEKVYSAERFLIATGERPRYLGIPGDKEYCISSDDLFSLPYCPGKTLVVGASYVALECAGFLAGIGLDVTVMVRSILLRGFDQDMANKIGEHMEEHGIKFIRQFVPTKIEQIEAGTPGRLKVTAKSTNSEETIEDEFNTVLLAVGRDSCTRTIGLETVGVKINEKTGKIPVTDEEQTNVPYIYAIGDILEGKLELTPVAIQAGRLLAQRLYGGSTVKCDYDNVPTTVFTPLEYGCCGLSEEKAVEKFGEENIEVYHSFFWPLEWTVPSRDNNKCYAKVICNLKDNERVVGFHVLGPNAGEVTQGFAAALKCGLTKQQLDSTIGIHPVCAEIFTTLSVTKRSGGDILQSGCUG
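Rat TrxR1, dispensed at 90 nM, was prereduced with 400 uM NADPH (final) for 5 min at ~22 deg C, then incubated with compound 15 min before 400 uM selenite. A first-read NADPH fluorescence drop versus no-compound background flagged substrates.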
rTrxR1 inhibitor – rat TrxR1 inhibition; recombinant rTrxR1, NADPH fluorescence consumption, selenite substrate; Potency, µM (highest dose often 114 µM), for inactives: top-dose activity change, negative = inhibition, usual class: inhibitors; hit rate 1% among 390,000; AID 588453; further: potency means the concentration at half of the fitted maximal effect; nearly all actives have a fitted effect of over 65% in size
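Rat TrxR1 (90 nM in the dispensed reagent) was pre-reduced with 400 uM NADPH for 5 min at room temperature, then incubated with compound for 15 min. After 400 uM selenite was added, NADPH fluorescence (Ex 340/Em 450 nm) was followed for 8 min.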
* marks the source's active call; other numbers are inactive results; ? = inconclusive; . = no result given; ! = not active in a repeat; [ ] = remark or other dose. An excerpt weighted towards active compounds, which were near 1.5% of everything screened. Unless noted, the call rests on the fitted dose curve; in most records, active means well fitted curve in the direction sought with a large enough effect; inconclusive means small, poorly fitted or top-dose-only effect, or another doubt; inactive means no such curve, though single readings can be large; an effect the other way counts as inactive or inconclusive. On the % scale 0 is the no-effect control and ±100 the full control effect.

SMILES | Coupling enz | Eya2 inh | IDH1 R132H inh | TrxR1 substrate | rTrxR1 inhibitor
Cc1ccnc2ccc([N+](=O)[O-])cc12 | . | . | . | -4.5% | 7.9%
C[n+]1cccc2c(Br)ccc([O-])c21 | -69.0* | 6.0% | 14.8% | ? | 13.8%
Cc1cc(C)c2[nH]c(=O)c(C(c3nnnn3C(C)(C)C)N(Cc3ccco3)CC3CCCO3)cc2c1 (centres undefined) | -40.2* | -23.4% | -0.9% | 4.0% | -17.9%
O=C(CCN1CCc2ccccc2C1)c1ccc2c(c1)OCCO2 | -9.5 | 1.6% | 0.2% | -0.2% | 0.562µM*
O=C(COC(=O)Cc1cccc(C(F)(F)F)c1)NCc1ccco1 | . | 8.7% | -12.2% | -4.8% | 35.5µM*
Cc1[nH]n(-c2ccccc2)c(=O)c1C(c1ccc(O)c([N+](=O)[O-])c1)c1c(C)[nH]n(-c2ccccc2)c1=O | . | . | -1.8% | -10.1% | -38.0%[57.1 µM]
COc1cc(C(=S)N2CCCCC2)ccc1O | -36.8* | 8.6% | 4.2% | 13.0% | 18.6%
Cc1cccc(OCCOc2ccccc2C=C(C#N)C#N)c1 | -2.2 | -2.4% | -4.7% | 1.3% | 2.82µM*
CN(c1ccc(C(=O)Nc2ccc(Cl)cn2)cc1)S(=O)(=O)c1ccccc1 | -13.5 | 0.2% | 14.7% | -11.0% | 1.7%
COc1ccc(-c2cn3cc(Cl)ccc3n2)cc1OC | -32.1* | -1.2% | 33.9% | 107.2% | -14.4%
[O-][n+]1cccc2c(Br)cc(Br)c(O)c21 | -29.6 | -11.5% | 1.2% | -4.0% | ?
CCCN(C)CCCOc1cc2nc(N3CCCN(C)CC3)nc(NC3CCN(C)CC3)c2cc1OC | . | . | . | 74.1% | -24.5%
C=C[C@@]1(C)CC[C@H]2C(=CC[C@@H]3[C@]2(C)CCC[C@@]3(C)C(=O)O)C1 | 10.8 | . | . | . | .
CCN1CCOC(=O)C1CC(=O)Nc1cc(Cl)ccc1C (centres undefined) | . | . | 22.3% | 3.6% | 11.2µM*
Cc1cc(C)nc(SCC(=O)NC(=O)c2ccccc2O)n1 | . | -17.0% | 2.1% | -3.7%[57.1 µM] | 12.6µM*
CCN1C(=O)C=CC1=O | . | 4.7% | . | -2.8%[57.1 µM] | 10.6µM*!
CCN(CC)C(=O)c1sc2c(c1C)c(=O)n(-c1ccccc1)c(=O)n2Cc1cc(=O)n2ccccc2n1 | . | . | -8.0% | 6.3%[57.1 µM] | 12.9%[57.1 µM]
COc1ccc(C(C[N+](=O)[O-])c2c(C)[nH]n(-c3ccccc3)c2=O)cc1 (centres undefined) | -39.1* | -13.6% | 11.7% | -1.0%[57.1 µM] | ?
O=c1cc(CO)oc(C(Nc2ccccn2)c2ccsc2)c1O (centres undefined) | -15.2 | 8.6% | . | . | .
CCS(=O)(=O)c1oc(-c2ccc(F)cc2)nc1S(=O)(=O)c1ccccc1 | . | . | . | 7.5% | 0.501µM*
OC1C(Br)=Cc2ccccc21 (centres undefined) | . | . | . | 8.5%[0.0914 µM] | 13.5%
CCOc1ccccc1N1CCN(Cc2cccc(OC)c2OC)CC1 | -41.1* | 7.3% | 4.1% | 3.0% | 16.2%
CCOC(=O)c1sc2nc(C3CC3)cc(-c3ccc(OC)cc3)c2c1N | -0.7 | -14.2% | 0.0% | 149.7% | 50.1µM*
Cc1ccc(OCC(=O)Nc2cc(-c3cccc(C)c3)nn2-c2ccccc2)cc1 | . | . | -1.1% | 1.5%[57.1 µM] | 29.2%[57.1 µM]
Cc1ccc(C(=O)NCc2ccco2)cc1Br | 0.7 | 2.3% | 6.1% | 0.5% | 17.8µM*
SMILES | Coupling enz | Eya2 inh | IDH1 R132H inh | TrxR1 substrate | rTrxR1 inhibitor
OC[C@@H]1O[C@H](O)[C@H](O)[C@@H](O)[C@@H]1O | -0.3 | . | . | . | .
COC(=O)C(C(=O)OC)[C@@H]1c2ccccc2[C@H]2C(=C[C@@H](C)[C@H]3C(=O)N(c4ccccc4)C(=O)[C@H]32)N1C(=O)OC | 0.0 | . | . | . | .
CCCCCS(=O)(=O)c1oc(-c2cccs2)nc1S(=O)(=O)c1ccc(C)cc1 | . | . | 14.7% | 7.1% | 1.58µM*
Cc1ccc2[nH]c(=O)c(CN(CCO)Cc3nnnn3Cc3ccccc3)cc2c1 | . | . | . | -0.7% | 2.6%
CC1=C/C(=N\OS(=O)(=O)c2ccccc2)C(C)=CC1=O | -88.3* | -13.3% | 22.9% | -4.8% | ?
O=C(Nc1ccc(Br)cc1F)c1cnn2c1NC(=C1CC1)C=C2C(F)F | . | . | . | 3.8% | 9.3%
c1coc(Cn2c(-c3ccco3)nc3ccccc32)c1 | -0.2 | -16.0% | -1.0% | 27.0% | 3.16µM*
